Results published in PubChem BioAssay.
Active and inactive are the calls of the source.

What was measured:
[1] = test system: PRMT1 (protein arginine N-methyltransferase 1); assay: PRMT1 binders on small-molecule microarrays, primary screen, biochemical, small-molecule microarray, 635 nm fluorescence (AID 1088); conditions: small-molecule microarray binding, higher = more signal;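 also: binding of Prmt1 protein to compounds spotted on small-molecule microarray slides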
[2] = yeast growth modulation, basal conditions, primary screen, YJM789 clinical isolate, OD600, 24 h (AID 1089);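 also: growth of clinical yeast isolate S. cerevisiae YJM 789 seeded 1000 cells per well; test concentration not given here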; conditions: S. cerevisiae YJM789 growth, higher = more signal, called active from +8 up or from −8 down
[3] = fission yeast growth modulation, primary screen, strain 972, OD600, 24 h, no modulator (AID 1090);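 also: basal condition with compound alone and no growth modifier present; test concentration not given here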; conditions: S. pombe 972 growth, higher = more signal, called active from +8 up or from −8 down
[4] = S. cerevisiae growth modulation with rapamycin, primary screen, strain BY4716, OD600, 96 h (AID 1091); conditions: higher = more signal, called active from +8 up or from −8 down; also: test concentration not given here
[5] = target: Torsin-1A-interacting protein 2 (Homo sapiens) (UniProt Q8NFQ8); assay: LULL1 binders on small-molecule microarray, primary screen, cell lysate, human LULL1 lysate, 635/667 nm fluorescence (AID 1092); conditions: hLULL1 lysate binding, 635 nm fluorescence, higher = more signal;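 also: probe is lysate of COS7 cells overexpressing human LULL1; score merges per-feature 667 nm fluorescence with signal-to-noise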
Torsin-1A-interacting protein 2 (Homo sapiens), sequence (Q8NFQ8 whole entry, looked up): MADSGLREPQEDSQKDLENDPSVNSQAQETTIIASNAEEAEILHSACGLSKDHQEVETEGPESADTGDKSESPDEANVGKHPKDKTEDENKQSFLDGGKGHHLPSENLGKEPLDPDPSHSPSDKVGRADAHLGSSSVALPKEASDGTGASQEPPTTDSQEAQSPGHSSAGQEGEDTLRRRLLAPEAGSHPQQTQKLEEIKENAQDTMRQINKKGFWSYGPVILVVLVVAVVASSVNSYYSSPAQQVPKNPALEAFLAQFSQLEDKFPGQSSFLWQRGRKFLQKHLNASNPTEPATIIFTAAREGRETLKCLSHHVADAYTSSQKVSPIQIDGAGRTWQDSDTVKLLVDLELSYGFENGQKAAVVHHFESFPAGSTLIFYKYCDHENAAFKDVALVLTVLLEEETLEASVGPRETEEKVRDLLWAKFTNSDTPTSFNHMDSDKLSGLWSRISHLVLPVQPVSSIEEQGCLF

[6] = E. coli growth modulation, two-sided OD650, primary screen, E. coli filamentation project, strain DRC41, 24 h (AID 1093); conditions: OD650, 24 h, higher = more signal, called active from +8 up or from −8 down;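 also: MC1000 strain lacking acrAB efflux and sulA so SOS filamentation is blocked; test concentration not given here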
[7] = small-molecule microarray binders of probe aLefty2, primary screen, biochemical, biotinylated probe, 635/667 nm fluorescence (AID 1094); conditions: higher = more signal;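 also: score merges spot fluorescence near 667 nm with spot signal-to-noise ratio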
[8] = test system: Noggin (protein binding on small-molecule microarray); assay: Noggin binders on small-molecule microarray, primary screen, biochemical, 635/667 nm fluorescence (AID 1095); conditions: 635 nm fluorescence, higher = more signal;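 also: score merges 667 nm feature fluorescence with signal to noise over triplicate slides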
[9] = target: Neurogenic locus notch homolog protein 3 (Homo sapiens) (UniProt Q9UM47); assay: NOTCH3 binders on small-molecule microarray, primary screen, biochemical, 635/667 nm fluorescence (AID 1096); conditions: NOTCH3 binding, 635 nm fluorescence, higher = more signal
Neurogenic locus notch homolog protein 3 (Homo sapiens), sequence (Q9UM47 whole entry, looked up): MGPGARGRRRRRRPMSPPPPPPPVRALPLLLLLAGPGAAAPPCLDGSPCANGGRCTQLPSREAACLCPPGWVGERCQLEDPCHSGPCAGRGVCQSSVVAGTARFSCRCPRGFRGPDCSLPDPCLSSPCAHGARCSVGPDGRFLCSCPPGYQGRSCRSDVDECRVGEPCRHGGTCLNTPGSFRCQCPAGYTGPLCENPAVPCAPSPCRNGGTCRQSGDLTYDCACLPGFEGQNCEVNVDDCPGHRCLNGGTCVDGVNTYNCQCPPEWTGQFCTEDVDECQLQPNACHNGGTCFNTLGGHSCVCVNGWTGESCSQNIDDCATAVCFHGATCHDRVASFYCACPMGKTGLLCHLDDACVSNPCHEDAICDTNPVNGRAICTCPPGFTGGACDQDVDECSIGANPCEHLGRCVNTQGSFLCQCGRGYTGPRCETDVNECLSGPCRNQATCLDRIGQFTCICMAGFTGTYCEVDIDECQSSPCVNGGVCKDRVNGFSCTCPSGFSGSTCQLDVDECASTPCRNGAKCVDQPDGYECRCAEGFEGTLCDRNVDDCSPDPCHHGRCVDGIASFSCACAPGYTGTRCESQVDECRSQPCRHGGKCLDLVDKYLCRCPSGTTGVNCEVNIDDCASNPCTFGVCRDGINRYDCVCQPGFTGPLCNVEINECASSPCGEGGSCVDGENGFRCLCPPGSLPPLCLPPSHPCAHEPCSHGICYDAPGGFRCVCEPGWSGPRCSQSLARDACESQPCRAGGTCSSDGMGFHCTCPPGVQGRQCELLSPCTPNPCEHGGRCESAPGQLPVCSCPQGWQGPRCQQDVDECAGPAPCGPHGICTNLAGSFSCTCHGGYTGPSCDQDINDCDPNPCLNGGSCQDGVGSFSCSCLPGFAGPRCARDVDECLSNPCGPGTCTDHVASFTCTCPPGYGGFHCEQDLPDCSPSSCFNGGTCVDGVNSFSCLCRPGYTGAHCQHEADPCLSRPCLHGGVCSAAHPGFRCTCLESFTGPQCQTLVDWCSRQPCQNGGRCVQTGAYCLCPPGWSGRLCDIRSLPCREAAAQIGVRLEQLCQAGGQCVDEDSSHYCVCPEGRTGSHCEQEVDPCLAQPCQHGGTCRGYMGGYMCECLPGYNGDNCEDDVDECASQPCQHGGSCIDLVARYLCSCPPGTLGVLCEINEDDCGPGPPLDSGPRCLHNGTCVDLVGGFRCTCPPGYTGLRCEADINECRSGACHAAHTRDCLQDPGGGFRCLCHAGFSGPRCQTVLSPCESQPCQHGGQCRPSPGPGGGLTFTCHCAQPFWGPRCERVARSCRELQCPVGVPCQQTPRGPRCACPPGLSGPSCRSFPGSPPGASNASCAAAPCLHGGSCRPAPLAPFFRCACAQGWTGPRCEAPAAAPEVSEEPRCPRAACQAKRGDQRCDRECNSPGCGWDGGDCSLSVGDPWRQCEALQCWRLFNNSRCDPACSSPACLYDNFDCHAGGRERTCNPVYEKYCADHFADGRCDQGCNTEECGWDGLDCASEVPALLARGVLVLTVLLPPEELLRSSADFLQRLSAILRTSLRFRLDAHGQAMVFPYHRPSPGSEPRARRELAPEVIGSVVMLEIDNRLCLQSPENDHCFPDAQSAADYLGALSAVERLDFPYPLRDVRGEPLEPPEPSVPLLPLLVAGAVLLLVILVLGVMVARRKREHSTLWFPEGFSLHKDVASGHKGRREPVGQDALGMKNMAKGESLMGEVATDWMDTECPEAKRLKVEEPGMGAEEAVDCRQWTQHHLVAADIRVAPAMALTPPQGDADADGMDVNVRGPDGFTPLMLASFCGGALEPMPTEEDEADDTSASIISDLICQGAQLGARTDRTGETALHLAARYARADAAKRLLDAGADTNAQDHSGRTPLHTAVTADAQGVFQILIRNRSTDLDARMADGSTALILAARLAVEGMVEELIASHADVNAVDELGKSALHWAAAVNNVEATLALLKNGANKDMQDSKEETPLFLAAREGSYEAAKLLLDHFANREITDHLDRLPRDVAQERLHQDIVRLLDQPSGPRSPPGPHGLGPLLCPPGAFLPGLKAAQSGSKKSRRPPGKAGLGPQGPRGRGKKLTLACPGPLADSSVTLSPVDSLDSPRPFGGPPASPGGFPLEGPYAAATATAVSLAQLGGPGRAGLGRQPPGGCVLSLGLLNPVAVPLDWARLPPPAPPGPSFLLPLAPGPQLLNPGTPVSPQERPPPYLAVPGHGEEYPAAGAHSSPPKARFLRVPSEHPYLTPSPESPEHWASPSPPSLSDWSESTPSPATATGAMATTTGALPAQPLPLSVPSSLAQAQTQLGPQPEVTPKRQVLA

[10] = small-molecule microarray binders of probe aEGFR, primary screen, biochemical, biotinylated probe, 635/667 nm fluorescence (AID 1097); conditions: higher = more signal;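 also: probe is a biotinylated anti-EGFR antibody binding compounds printed on slides; score combines fluorescence near 667 nm and signal to noise of each spot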

Compound	composite z-score [1]	z-score [2]	z-score [3]	z-score [4]	composite z-score [5]	z-score [6]	composite z-score [7]	composite z-score [8]	composite z-score [9]	composite z-score [10]
O=C1O[C@@H](c2ccccc2)[C@@H](c2ccccc2)N2[C@@H](c3ccc(O)cc3)[C@]3(C(=O)Nc4ccc(C#CCCO)cc43)[C@@H](C(=O)Nc3nc4ccccc4s3)[C@H]12	1.55	0.782 (inactive)	0.403 (inactive)	1.93 (inactive)	2.81	0.887 (inactive)	-0.119	1.35	0.851	-0.0036
CC(=O)n1cc(C(O)C2C=CC3C(=O)N(c4ccccc4)C(=O)C3N2Nc2ccccc2)c2ccccc21 (stereo not given)	0.174	0.514 (inactive)	0.965 (inactive)	0.102 (inactive)	2.73	-1.18 (inactive)	0.203	-0.272	0.816	0.672
CC(C)N1CC=CC23O[C@@H]4C=CCOC(=O)[C@@H]4[C@H]2C(=O)N(C(C)CO)[C@@H]3C1=O (stereo not given in full)	-1	-0.741 (inactive)	-0.06 (inactive)	-0.0277 (inactive)	-0.163	-0.0334 (inactive)	0.119	-1.03	-0.66	-0.199
O=C1O[C@@H](c2ccccc2)[C@@H](c2ccccc2)N2[C@@H](c3ccccc3OCCO)[C@]3(C(=O)Nc4ccccc43)[C@@H](C(=O)NC[C@H](O)c3ccccc3)[C@H]12	1.4	2.62 (inactive)	1.68 (inactive)	5.71 (inactive)	2.69	-0.467 (inactive)	-0.139	-0.84	-0.359	-0.207
CCOC(=O)C[C@H]1[C@H](OC(=O)Cc2ccc3c(c2)OCO3)[C@@H](NC(=O)C2CCCCC2)c2cc(OCCCO)ccc2N1C(=O)c1ccc2ccccc2n1	0.688	0.327 (inactive)	-1.46 (inactive)	-0.591 (inactive)	1.34	0.848 (inactive)	-0.0798	1.98	1.09	0.0428
Cc1ccc(F)cc1S(=O)(=O)N[C@@H]1CCN(Cc2ccc(OC(C)C)cc2)C1	-0.43	-1.01 (inactive)	-14.4 (active)	-0.839 (inactive)	-0.526	-19.6 (active)	-0.218	0.313	-0.877	-0.273
[N-]=[N+]=Nc1ccccc1[C@H]1OC(c2ccc(OCCCO)cc2)=N[C@@]1(CCS(=O)(=O)c1ccccc1)C(=O)N1CCCCC1	1.51	-0.347 (inactive)	0.189 (inactive)	2.73 (inactive)	3.16	-0.413 (inactive)	0.428	0.0467	1.12	0.176
COc1cc(CO)cc(I)c1O[C@H]1C=C(C(=O)NCCO)C[C@@H](NCc2ccccc2F)[C@@H]1O	1.13	2.24 (inactive)	-3.89 (inactive)	0.519 (inactive)	0.491	1.77 (inactive)	-0.0943	1.05	0.75	-0.151
CC(C)CNC(=O)[C@@H]1c2ccccc2C(=O)N(Cc2cc(F)cc(C(F)(F)F)c2)[C@H]1c1ccc(CO)cc1	1.4	-0.212 (inactive)	-0.758 (inactive)	-0.483 (inactive)	1.73	2.93 (inactive)	0.188	0.179	0.379	-0.0214
C=CCN1C(=O)[C@@]2(O[C@@H](CCn3cc([C@H](O)c4ccccc4)nn3)[C@H]([Si](C)(C)c3ccc(OC)cc3)[C@H]2C)c2ccccc21	1.55	-0.78 (inactive)	-0.0638 (inactive)	0.307 (inactive)	1.02	1.1 (inactive)	-0.0507	0.442	1.16	-0.094
CN(C)CCCNC(=O)[C@@H]1c2ccccc2C(=O)N(CC23CC4CC(CC(C4)C2)C3)[C@H]1c1ccc(CO)cc1	1.53	-0.0129 (inactive)	-7.98 (inactive)	-2.06 (inactive)	3.24	0.583 (inactive)	-0.227	0.954	1.05	-0.0801
CC=CC(O)C1C=CC2C(=O)N(c3ccccc3)C(=O)C2N1Nc1ccc([N+](=O)[O-])cc1 (stereo not given)	0.725	-0.0987 (inactive)	1.17 (inactive)	1.44 (inactive)	2.65	-0.699 (inactive)	-0.0931	0.257	0.512	0.0007
NC(=O)NCC#Cc1ccc2c(c1)[C@]1(C(=O)N2)[C@H](C(=O)O)[C@H]2C(=O)O[C@H](c3ccccc3)[C@H](c3ccccc3)N2[C@@H]1c1ccccc1OCCO	1.43	-1.39 (inactive)	-1.19 (inactive)	-0.675 (inactive)	1.43	3.22 (inactive)	0.857	1.01	1.11	0.0223
COCCOC(=O)N1C(=O)[C@@]2(c3cc(C#CC4=CCCCC4)ccc31)[C@H](c1ccccc1OCCO)N1[C@H](c3ccccc3)[C@H](c3ccccc3)OC(=O)[C@H]1[C@@H]2C(=O)N1CCc2cc(OC)c(OC)cc2C1	1.55	1.83 (inactive)	0.819 (inactive)	3.63 (inactive)	0.889	-0.0749 (inactive)	-0.479	0.676	1.08	-0.33
COc1cc(CO)cc(I)c1O[C@H]1C=C(C(=O)NCCO)C[C@@H](N(CC2CCCCC2)C(=O)c2ccc(C(F)(F)F)cc2)[C@@H]1O	1.23	0.0635 (inactive)	-0.169 (inactive)	-0.0789 (inactive)	1.89	1.78 (inactive)	-0.166	0.586	0.937	-0.0828
CO[C@H]1O[C@H](CO)[C@@H](OC(=O)c2ccc(Br)cc2)[C@@H]2OC(=O)[C@@H](Cc3ccc4ccccc4c3)C/C=C/C[C@H](Cc3ccc4ccccc4c3)C(=O)O[C@@H]12	1.45	-2.76 (inactive)	-2.35 (inactive)	-0.842 (inactive)	2.82	0.0001 (inactive)	-0.0375	0.0104	0.478	-0.112
C=CCOC(=O)[C@@H]1[C@H]2C(=O)O[C@H](c3ccccc3)[C@H](c3ccccc3)N2[C@H](c2ccc(OCCOC(=O)[C@H]3C[C@H]4C(=O)N[C@@H](CCCC[N+](C)(C)C)C(=O)N4[C@H]3c3ccc(O)cc3)cc2)[C@@]12C(=O)Nc1ccc(I)cc12	1.53	1.86 (inactive)	1.49 (inactive)	4.28 (inactive)	2.64	-0.0021 (inactive)	-0.126	1.94	1.05	-0.027
Cc1c(NC(=O)/C(C#N)=C/C=C/c2ccc(N(C)C)cc2)c(=O)n(-c2ccccc2)n1C	1.55	-0.0755 (inactive)	-0.544 (inactive)	-0.299 (inactive)	2.6	0.482 (inactive)	0.647	0.586	0.739	0.118
C=CCOC(=O)[C@@H]1[C@H]2C(=O)O[C@H](c3ccccc3)[C@H](c3ccccc3)N2[C@H](c2ccc(OCCOC(=O)[C@H]3C[C@H]4C(=O)N[C@@H](CC(C)C)C(=O)N4[C@H]3c3ccc(O)cc3)cc2)[C@@]12C(=O)Nc1ccc(I)cc12	1.54	0.157 (inactive)	1.11 (inactive)	2.65 (inactive)	2.75	0.574 (inactive)	-0.0229	1.81	1.06	0.0582
CCOC(=CC(=O)OC)CC(O)c1cccc(Cl)c1 (stereo not given)	1.39	-4.05 (inactive)	-7.01 (inactive)	-1.53 (inactive)	2.4	0.341 (inactive)	-0.125	-0.673	0.27	-0.128
COc1ccc(NN2C(C(O)c3ccccn3)C=CC3C(=O)N(C4CCCCC4)C(=O)C32)cc1 (stereo not given)	1.56	-0.199 (inactive)	-0.121 (inactive)	0.151 (inactive)	3.26	0.265 (inactive)	0.282	0.05	1.05	0.134
CC(C)C(=C=CC[C@H](O)c1ccc(OCCO)cc1)C[C@H](O)c1cc(Cl)cc(Cl)c1O	1.4	0.297 (inactive)	-3.66 (inactive)	-0.558 (inactive)	1.78	0.192 (inactive)	0.0511	1.41	1.04	-0.008
COC(=O)C[C@H]1O[C@]2(C(=O)N(C)c3ccccc32)[C@@H](C)[C@@H]1[Si](C)(C)c1ccc(C)cc1	1.12	-0.421 (inactive)	-11.3 (active)	-0.673 (inactive)	0.797	2.17 (inactive)	-0.137	1.27	0.989	-0.0674
CCCC=C(CCC)[C@@H](NP(=O)(c1ccccc1)c1ccccc1)c1ccc(C(F)(F)F)cc1	0.804	-0.276 (inactive)	0.423 (inactive)	0.0291 (inactive)	1.01	-0.159 (inactive)	0.0593	-0.13	0.11	0.58
NC(=O)NCC#Cc1ccc2c(c1)[C@]1(C(=O)N2)[C@H](C(=O)Nc2nc3ccccc3s2)[C@H]2C(=O)O[C@H](c3ccccc3)[C@H](c3ccccc3)N2[C@@H]1c1ccc(O)cc1	1.41	3.89 (inactive)	3.26 (inactive)	7.47 (inactive)	-0.569	2.01 (inactive)	0.14	0.614	1.05	-0.0701
O=C1NC(=O)C2C1C=CC(C(O)c1cc(C(F)(F)F)cc(C(F)(F)F)c1)N2Nc1ccc(Cl)cc1Cl (stereo not given)	0.33	-1.44 (inactive)	-17 (active)	-0.256 (inactive)	2.24	-2.34 (inactive)	0.0094	-0.93	0.398	0.228
COc1ccc(C(O)C2C=CC3C(=O)N(c4ccccc4)C(=O)C3N2Nc2ccccc2)cc1OCc1ccccc1 (stereo not given)	1.57	-0.177 (inactive)	1.3 (inactive)	0.25 (inactive)	3.53	-1.2 (inactive)	0.104	0.88	1.03	0.0386
C=C(COC)/C(=C/C[C@@H](OC(=O)c1ccncc1)c1ccc(CO)o1)c1cnc2ccccc2c1	1.55	-0.854 (inactive)	0.536 (inactive)	0.14 (inactive)	1.59	0.647 (inactive)	-0.112	1.88	1.02	-0.0059
